The results in this text go back to PubChem BioAssay AID2283186 (EPA ToxCast).

SMILES strings stand for the structures. Activity calls are given as the source filed them. How the source made its calls: active means hit-call score of the fitted dose curve at least 0.9, where 1 is the maximum; inactive means score below 0.9.

Sequence of human p21 Activated Kinase 2 (PAK2), PAK2 (gene 5062) (Q13177 whole entry, looked up): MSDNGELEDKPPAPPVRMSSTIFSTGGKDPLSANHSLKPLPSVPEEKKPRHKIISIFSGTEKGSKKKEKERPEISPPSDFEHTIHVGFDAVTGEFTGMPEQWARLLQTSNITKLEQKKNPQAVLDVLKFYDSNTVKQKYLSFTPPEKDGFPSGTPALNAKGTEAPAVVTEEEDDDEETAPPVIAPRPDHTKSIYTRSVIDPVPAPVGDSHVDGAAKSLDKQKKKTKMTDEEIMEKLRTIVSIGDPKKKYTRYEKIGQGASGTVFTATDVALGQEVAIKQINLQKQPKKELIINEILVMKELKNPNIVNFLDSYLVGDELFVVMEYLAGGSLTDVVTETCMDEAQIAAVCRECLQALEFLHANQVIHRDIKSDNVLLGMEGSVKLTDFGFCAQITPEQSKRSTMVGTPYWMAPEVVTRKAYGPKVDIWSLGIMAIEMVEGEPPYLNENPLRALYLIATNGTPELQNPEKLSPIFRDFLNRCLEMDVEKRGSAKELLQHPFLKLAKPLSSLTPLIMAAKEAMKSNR

The target of the assay is human p21 Activated Kinase 2 (PAK2), PAK2 (gene 5062) (UniProt Q13177). Nature of the assay: NVS_ENZ_hPAK2: NovaScreen (NVS) Enzymatic Assay for human p21 Activated Kinase 2 (PAK2). The method, then:
NVS_ENZ_hPAK2 is a biochemical, single-readout assay that uses extracted gene-proteins in a cell-free assay. Measurements were taken 1 hour after chemical dosing in a 384-well plate.NVS_ENZ_hPAK2 is one of one assay component(s) measured or calculated from the NVS_ENZ_hPAK2 assay. It is designed to make measurements of enzyme activity, a form of enzyme reporter, as detected with fluorescence intensity signals by Fluorescence and electrophoretic mobility shift technology.Data from the assay component NVS_ENZ_hPAK2 was analyzed into 1 assay endpoint. This assay endpoint, NVS_ENZ_hPAK2, was analyzed in the positive analysis fitting direction relative to DMSO as the negative control and baseline of activity. Using a type of enzyme reporter, loss-of-signal activity can be used to understand changes in the enzymatic activity as they relate to the gene PAK2. Furthermore, this assay endpoint can be referred to as a primary readout, because this assay has produced multiple assay endpoints where this one serves a enzymatic activity function. To generalize the intended target to other relatable targets, this assay endpoint is annotated to the kinase intended target family, where the subfamily is serine/threonine kinase. […]
In the case of `CC(C)(c1ccc(O)cc1)c1ccc(O)cc1`, the compound was called inactive. Under `COCCO` stands “inactive”.
